An excerpt weighted towards active compounds, which were near 6.9% of everything screened.
KB-3-1 cytotox: kills parental KB-3-1 adenocarcinoma cells; Potency, µM (titrated, usually from 46.1 µM), most hits filed as cytotoxic; hit rate 1.4% among 400,000; KB-3-1 viability, CellTiter-Glo ATP luminescence, 72 h; further: potency means the concentration at half of the fitted maximal effect; on the % scale 0 is the no-effect control and ±100 the full control effect; nearly all actives have a fitted effect of over 60% in size
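Screening of KB-3-1 cells (DMEM, 10% FBS, phenol-red free) ran from lowest to highest compound concentration; after 72 h at 37 °C viability was read luminescently and curves fitted.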
SW480 rerep: induces DNA re-replication in SW480 colon adenocarcinoma cells; SW480 DNA re-replication, Hoechst DNA content imaging, 48 h; AID 624297; hit rate 1.8% among 340,000; Potency, µM (doses to about 46.1 µM), for the others: at the highest dose re-replication activation, usual class: activators; further: potency means the concentration at half of the fitted maximal effect; % of control where 0% means no effect; nearly all actives have a fitted effect of over 55% in size
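Treated cells incubate 48 hr (37 C, 5% CO2), are stained 40 min with Hoechst, and nuclear fluorescence is enumerated; a rise in nuclei with high DNA signal marks re-replication.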
MCF10A rereplic: induces DNA re-replication in MCF 10a normal breast cells; MCF 10A DNA re-replication, Hoechst nuclear intensity, 48 h; Potency, µM (highest dose often 46.1 µM), inactives show top-dose activity, positive = re-replication, most hits filed as activators; hit rate 2.9% among 350,000; AID 624296; further: potency means the concentration at half of the fitted maximal effect; % of control where 0% means no effect; nearly all actives have a fitted effect of over 50% in size
Giardia kill: kills Giardia lamblia. AID 540267. Giardia lamblia trophozoite viability. hit rate 0.15% among 340,000. activity change, % at 7.66 µM, hits read low; in the data active means activity change below about -80%; inconclusive means between about -30% and that limit;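 further: parasites exposed to compound for two days anaerobically before the ATP read; on the % scale 0 is the no-effect control and ±100 the full control effect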
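Trophozoite viability was measured as ATP-dependent luminescence, read 15-30 min after reagent addition. Before that, parasites at 100 cells/well were exposed to compounds for 48 h, anaerobically, at 37 deg C.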
ASM inhibitor: blocks human secretory acid sphingomyelinase | P17405 | placental ASM, HMU-PC fluorogenic substrate, 60 min | Potency, µM (titrated, usually from 57.5 µM), for the others: top-dose activity change, negative = inhibition, most hits filed as inhibitors | hit rate 0.006% among 340,000; further: potency means the concentration at half of the fitted maximal effect
Target sequence (P17405 47-631 limits assumed): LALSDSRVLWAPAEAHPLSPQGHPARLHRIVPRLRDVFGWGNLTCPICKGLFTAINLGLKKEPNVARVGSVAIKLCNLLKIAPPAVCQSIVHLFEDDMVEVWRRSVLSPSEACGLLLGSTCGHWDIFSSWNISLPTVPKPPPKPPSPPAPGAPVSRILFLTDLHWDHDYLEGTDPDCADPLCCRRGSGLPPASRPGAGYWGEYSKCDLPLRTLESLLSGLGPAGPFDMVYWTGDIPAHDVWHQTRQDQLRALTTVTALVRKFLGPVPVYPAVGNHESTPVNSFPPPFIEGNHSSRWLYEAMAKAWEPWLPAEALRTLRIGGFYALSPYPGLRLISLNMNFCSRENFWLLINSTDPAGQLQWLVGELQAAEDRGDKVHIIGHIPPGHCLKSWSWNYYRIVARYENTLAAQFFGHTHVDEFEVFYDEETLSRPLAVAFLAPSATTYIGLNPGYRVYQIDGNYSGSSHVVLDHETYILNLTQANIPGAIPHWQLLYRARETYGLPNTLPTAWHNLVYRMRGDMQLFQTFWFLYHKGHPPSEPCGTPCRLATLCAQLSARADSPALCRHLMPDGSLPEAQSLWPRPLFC
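qHTS format. ASM enzyme prepared from human placenta hydrolyses the fluorogenic substrate HMU-PC0 (9 uM final) over 60 min at 37 °C after a 10 min compound preincubation.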
KB-V1 MDR tox: kills drug-selected multidrug resistant KB-V1 cells. KB-V1 MDR cells viability, CellTiter-Glo, 72 h. AID 1347076. hit rate 3.4% among 400,000. Potency, µM (top dose mostly 46.1 µM), most hits filed as cytotoxic; further: potency means the concentration at half of the fitted maximal effect; on the % scale 0 is the no-effect control and ±100 the full control effect; nearly all actives have a fitted effect of over 60% in size
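Cytotoxicity toward P-gp-expressing KB-V1 cells was determined as loss of CellTiter-Glo luminescence after 72 h at 37 degrees C. Compounds were tested in quantitative HTS format across a concentration range, with curves fitted to normalized data.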
The depositor's hits bear a star; i = inactive; ? = inconclusive; . = no result shown; ! = not active in a repeat. Unless noted, the call rests on the fitted dose curve; in most records, active means well fitted curve in the direction sought with a large enough effect; inconclusive means small, poorly fitted or top-dose-only effect, or another doubt; inactive means no such curve, though single readings can be large; an effect the other way counts as inactive or inconclusive.

SMILES	KB-3-1 cytotox	SW480 rerep	MCF10A rereplic	Giardia kill	ASM inhibitor	KB-V1 MDR tox
CN(C)/C=C/C(=O)c1cnc2n(c1=O)CCS2	i	-5.2%	-16.5%	-0.7	3.0%	i
NC(=O)c1ccc(NS(=O)(=O)c2ccc3ccccc3c2)cc1	i	0.8%	9.2%	16.1	-1.8%	i
Cc1ccc(-c2nc(-c3ccccn3)no2)cc1Cl	?	-5.4%	1.6%	?	-1.4%	i
Cc1c(Cl)cccc1-n1ncc(C(=O)N2CCc3ccccc3C2)c1C1CCN(C(=O)OC(C)(C)C)CC1	i	.	.	.	.	?
O=C1C=CC(=Nc2ccc3c(c2)Cc2cc(F)ccc2-3)O1	.	?	1.0%	-19.5	7.3%	.
CN(C)Cc1cc(C(F)(F)F)ccc1C(O)(c1ccccc1)c1ccccc1	?	?	21.5%	6.7	3.0%	20.6µM*
COC(=O)C(Cc1ccccc1)NC(=O)C(N)CC(=O)O (centres undefined)	.	-1.3%	4.1%	.	.	.
CC(C)OC(=O)c1cc(C(=O)c2cc(F)ccc2O)coc1=N	i	-7.8%	4.0%	-2.1	157.1%	i
CC1CC(C)(C)NC(=S)N1CCCC(=O)Nc1ccc(Br)cc1 (centres undefined)	i	-8.4%	3.3%	6.5	2.5%	23.1µM*
COc1cc(/C=N\NC(=O)c2sc(N)nc2C)cc(OC)c1OC	i	-5.1%	20.6µM*	0.1	-1.1%	i
O=C(CC1CCCCC1)N1CCCC(c2nc(-c3ccc(S(=O)(=O)N4CCCC4)cc3)no2)C1 (centres undefined)	i	-8.2%	?	-2.5	-9.5%	8.2µM*
COc1ccc(NC2=Nc3ccccc3N3C2=Nc2c(c(C)nn2-c2ccc(C)cc2)C3c2cccnc2)cc1 (centres undefined)	i	2.91µM*	4.61µM*	-9.0	76.3%	?
COc1ccc(-c2nc(S(=O)(=O)c3ccc(C)cc3)c(NCc3ccccc3)o2)cc1	i	.	.	.	.	i
O=C(Nc1ccccc1N1CCOCC1)c1ccc2ccccc2c1	i	26.2%	6.9%	-6.9	-2.2%	i
CCCc1nn2c(=O)cc(COC(=O)c3cccs3)nc2s1	i	.	.	.	.	i
C(=C\c1ccco1)/C1=NN(c2ccccc2)C(c2ccco2)C1 (centres undefined)	i	2.31µM*	2.06µM*	-0.1	i	?
Cc1ccc(-c2csc(/C(C#N)=C(\O)CCl)n2)cc1	i	6.1%	16.4µM*	9.4	3.9%	i
COc1ccccc1NC(=O)C/C(N)=N/OCC(=O)Nc1cccc(Cl)c1	i	-3.0%	-4.7%	-12.8	-2.1%	18.4µM*
Cc1nc2c(c(C)c1CCC(=O)N1CCN(c3ccccc3)CC1)c(=O)n(C)c(=O)n2C	i	.	.	.	.	i
CCN(CC)c1ccc(/C=C2\SC(=O)N(C(C)C)C2=O)o1	?	?	3.66µM*	-7.0	0.4%	i
CCOC(=O)C1=CC(OC(CC)CC)C(NC(C)=O)C(N)C1 (centres undefined)	.	2.5%	-9.8%	.	.	.
Cc1cccc(-c2nc(C)c(CCNC(=O)c3cccs3)s2)c1	i	.	.	.	.	?
COc1ccccc1NC(=O)C(=O)NCC1CCCN1S(=O)(=O)c1cccs1 (centres undefined)	i	-1.9%	12.5%	17.3	2.0%	4.61µM*
COc1ccc(C(=O)NC(Nc2ccc(C)cc2)C(Cl)(Cl)Cl)cc1 (centres undefined)	?	-7.7%	5.3%	25.6	-4.9%	14.6µM*
COc1cc(Cl)cc(/C=N\NC(=O)c2ccc3c(c2)OCO3)c1O	i	.	.	.	.	?
COC(=O)c1c(NC(=O)C(Cl)Cl)sc2c1C(C(=O)OC)CC2 (centres undefined)	i	?	8.2µM*	-9.9	3.2%	i
O=[N+]([O-])c1ccc(NN=Cc2cccc3ccccc23)nc1	?	3.26µM*	?	-5.7	22.3%	i
Cc1ccc(C)c(S(=O)(=O)N2CCN(C(=O)C3CCN(c4ncnc5sc(C)c(C)c45)CC3)CC2)c1	23.1µM*	20.6µM*	20.6µM*	1.3	-0.6%	?
COc1ccccc1OCCn1c(=O)sc2ccccc21	i	3.7%	11.2%	16.0	0.6%	14.6µM*

Screening results (PubChem BioAssay)
